V-ATPase pHluor = yeast V-ATPase proton transport regulation by pHLuorin. S. cerevisiae, pHLuorin cytosolic pH fluorescence. response, % at 10 µM. hit rate 0.37% among 350,000. AID 504577; in the data active = response mostly above about 7.3%, no sharp cut-off; inactive = mostly below about 5.4%; note: actives read high
tim10-1 inh = tim10-1 yeast growth inhibition | S. cerevisiae tim10-1 ts strain growth, BacTiter-Glo, 24 h | inhibition, % at 20 µM | hit rate 2.2% among 330,000 | AID 463190;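 active = inhibition of at least 40%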;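 note: mutant grown at 25 °C; 0% = DMSO wells with yeast and 100% = wells holding no yeast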
TIM10 inh = inhibits growth of TIM10 yeast strain; S. cerevisiae TIM10 strain growth, BacTiter-Glo luminescence, 24 h; inhibition, % at 10 µM; hit rate 1.4% among 330,000; AID 463195;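 active = inhibition of 40% or more at the single tested concentration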;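 note: wild-type TIM10 isogenic control strain grown at permissive 25 °C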
PfHsp90 yeast 2 = growth inhibition of yeast expressing Plasmodium Hsp90; S. cerevisiae expressing PfHsp90, BacTiter-Glo ATP, 48 h; yeast lacking PDR1 and PDR3 efflux regulators; hit rate 0.32% among 310,000; inhibition, % at 9.4 µM;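 active = every replicate shows inhibition above about 80%, whatever the replicate mean, limit read from the data; inconclusive = mean inhibition reaches the set limit but some replicate falls short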;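 note: 0% = DMSO neutral controls and 100% = 20 µM radicicol positive controls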
tim23-1 inh = growth inhibitors of tim23-1 mutant yeast; S. cerevisiae tim23-1 growth, BacTiter-Glo luminescence, 24 h; inhibition, % at 20 µM; hit rate 1.3% among 330,000;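 active = growth inhibition of the mutant yeast at or above 50%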;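 note: temperature-sensitive mutant grown at 25 °C; plate controls were DMSO-treated mutant yeast for no effect and medium wells lacking yeast for full effect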
SKKanGAS inh = SKKanGAS growth inhibition. AID 1662. inhibition, % at 7.5 µM. hit rate 1.3% among 300,000. S. pyogenes SKKanGAS, kanamycin growth, BacTiter-Glo, 6 h;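 active = mean replicate score, as percent of positive control median, at least 50; inconclusive = mean below 50 but one replicate at or above 50; inactive = mean and every replicate below 50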;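 note: strain carries kanamycin resistance gene driven by streptokinase promoter and grows in 40 µg/ml kanamycin; loss of luminescence reflects streptokinase promoter inhibition or plain growth inhibition; 0% = median of DMSO wells and 100% = positive control at its reference dose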
TIM10 conf = TIM10 yeast growth inhibition, confirmed. shares compounds with TIM10 inh. S. cerevisiae tim10 strain growth, BacTiter-Glo luminescence, 24 h. inhibition, % at 10 µM. hit rate 63% among 4,600;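 active = inhibition of yeast growth at or above a set limit in either of two replicates at 10 µM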;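 note: this counterscreen used the strain with wild-type TIM10; 0% = yeast with DMSO and 100% = medium wells lacking yeast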
Active calls of the source: *; ? = inconclusive; nt = no result given. Hits are enriched below; roughly 4.6% of the tested compounds scored in any of these assays.

SMILES	V-ATPase pHluor	tim10-1 inh	TIM10 inh	PfHsp90 yeast 2	tim23-1 inh	SKKanGAS inh	TIM10 conf
O=C(N/N=C/c1cc([N+](=O)[O-])ccc1O)NC12CC3CC(CC(C3)C1)C2	2.5	34.6	43.2*	13.2	34.5	6.8	30.9
O=C1NC(=O)C(=Cc2ccccc2[N+](=O)[O-])S1	2.4	nt	nt	-16.4	nt	nt	nt
Nn1c(SCC(=O)Nc2ccc(N3CCOCC3)cc2)nnc1-c1cccc(F)c1	-0.5	-12.8	2.7	30.9	12.0	nt	nt
COc1cc(OC)c(C=CC(=O)c2ccccc2O)c(OC)c1	4.8	nt	nt	8.7	nt	nt	nt
CCN1/C(=C/c2ccc3cc(C)ccc3[n+]2CC)Sc2cc(C)c(C)cc21	4.4	-9.7	51.8*	101.2*	-4.1	nt	78.8*
O=C(O)c1cc(/C=C/c2ccc(N3CCOCC3)c([N+](=O)[O-])c2)nc2ccccc12	5.6	9.5	3.7	1.3	22.0	20.5	nt
O=C1C=C(Nc2ccc(Cl)cc2)CC(c2ccc(Cl)cc2)C1 (stereo not drawn)	-2.7	26.1	42.3*	nt	28.0	10.7	22.4
COc1ccc(-c2cc3ccccc3n2CC(O)Cn2nc(C)cc2C)cc1 (stereo not drawn)	3.9	32.2	41.2*	-10.0	35.0	9.1	35.4*
O=C(NCCCn1ccnc1)c1cccc(S(=O)(=O)N2CCCCCC2)c1	-2.2	15.7	-10.9	-4.5	-0.3	10.2	nt
O=c1c2ccccc2sn1-c1ccc(F)cc1	-1.7	30.3	55.3*	7.3	35.2	nt	64.5*
COc1cnc(-c2ccccn2)nc1Oc1cccc(Cl)c1	1.2	39.5	45.6*	1.0	43.9	-9.8	49.0*
CCN1C(=O)c2ccc(C(=O)Nc3nccs3)cc2C1=O	-0.4	-11.1	16.3	3.5	6.6	-6.0	nt
O=C(Nc1ccc2nc3n(c(=O)c2c1)CCCCC3)C(=O)N1CCN(c2ccc(F)cc2)CC1	1.5	27.1	1.1	-19.2	18.5	0.3	nt
COc1cccc(OCC(O)CN2CCC(CN3C(=O)c4cccc5cccc(c45)C3=O)CC2)c1 (stereo not drawn)	-0.3	26.7	-2.4	-29.8	12.0	1.6	nt
Cc1cc(/C=C2\SC(=S)N(C)C2=O)c(C)n1-c1ccc(O)cc1	0.7	33.6	74.2*	96.0*	28.3	65.1*	91.1*
COc1ccc(CCn2c(C)cc(C(=O)CCl)c2C)cc1OC	5.6	-3.0	42.4*	1.5	47.6	-12.9	43.6*
CN(C)CCCN(C(=O)c1cc(-c2cccs2)nc2ccccc12)c1nc2ccc(F)cc2s1	-2.2	32.5	49.4*	nt	13.3	10.7	31.7*
COc1ccc(-n2cc(-c3ccccc3)c3c(=O)[nH]cnc32)cc1	-6.9	34.3	50.8*	-25.6	45.8	-6.0	45.5*
CC1(C)Cc2c(C#N)c(N3CCN(C(=O)c4ccco4)CC3)nc(Cc3ccccc3)c2CO1	-3.6	27.7	42.3*	-7.2	18.3	32.8	4.5
CCc1ccc2[nH]c(=O)c(C(c3nnnn3Cc3ccco3)N3CCC(C)CC3)cc2c1 (stereo not drawn)	-0.1	31.2	40.7*	-14.1	25.5	-0.4	20.4
COc1cnc(-c2ccccn2)nc1Sc1c(Cl)cccc1Cl	-2.4	34.5	49.9*	nt	18.6	-9.1	37.8*
CCc1c(C)c(C#N)c2nc3ccccc3n2c1NCCCN(C)C	0.9	nt	nt	nt	nt	nt	nt
COc1ccc(Br)cc1C(C[N+](=O)[O-])c1c(N)n(C)c(=O)n(C)c1=O (stereo not drawn)	3.4	28.1	19.3	1.0	36.8	8.4	nt
Cc1ccc(-c2[nH]nc3c2C(c2ccoc2)C(C#N)=C(N)O3)cc1C (stereo not drawn)	5.4	38.7	41.1*	26.1	42.4	-3.5	29.9
C/C=C(/C)C(=O)O[C@@H]1[C@H](OC(C)=O)c2c(ccc3ccc(=O)oc23)OC1(C)C	-9.0	27.5	16.3	3.4	40.6	7.6	nt
SMILES	V-ATPase pHluor	tim10-1 inh	TIM10 inh	PfHsp90 yeast 2	tim23-1 inh	SKKanGAS inh	TIM10 conf
O=C(CCCCCCCC(=O)N1CCCC1)N1CCCC1	1.1	nt	nt	-5.8	nt	nt	nt
CCOC(=O)c1c(C)[nH]c(C(=O)COC(=O)CNS(=O)(=O)c2ccc(C)cc2)c1C	-4.7	3.8	71.1*	-21.9	8.5	nt	7.3
CCOc1nc(Nc2ccc(OC)cc2OC)nc(OCC)n1	-0.1	1.1	6.0	-7.3	21.4	-6.3	nt
S=C(NCCc1ccccc1)Nc1ccc(Cl)cc1Cl	-0.1	33.6	49.2*	-18.2	35.7	9.6	48.9*
Cc1nn(-c2ccc(F)cc2)c(Cl)c1/C=N/NC(=O)c1ccc(O)cc1	3.1	-10.1	-8.4	-12.9	-6.7	11.1	nt
COc1cc(SC)ccc1C(=O)Nc1ncc(Cl)cc1Cl	5.9	17.1	47.9*	-3.8	9.0	-13.4	-8.3
COC(=O)CSc1nc(-c2ccccc2)c2c(c1C#N)CCCC2	1.3	29.8	41.0*	-25.5	22.8	6.6	26.8
CN(C)c1cc2c3ccccc3n(C)c2cc1N	6.4	nt	nt	4.5	nt	nt	nt
O=C1/C(=C\c2ccc(O)c(O)c2)SC(=S)N1Cc1ccccc1	0.0	-44.2	50.3*	122.1*	22.3	-1.7	56.2*
CC1CN(c2ccc([N+](=O)[O-])c(NCCOc3ccc(Cl)cc3)c2)CC(C)N1 (stereo not drawn)	-2.8	28.4	33.5	0.7	49.5	12.7	nt
O=C(c1ccc([N+](=O)[O-])s1)N1CCN(c2ccc(C(F)(F)F)cn2)CC1	-3.6	9.6	42.3*	10.0	32.3	4.3	26.9
CCCSc1nc(NCc2ccco2)c2c3c(sc2n1)COC(C)(C)C3	9.0	33.4	6.3	nt	36.0	37.8	nt
Cc1nnc(NC(=O)c2nc(S(=O)(=O)Cc3ccccc3)ncc2Cl)s1	-2.7	14.8	15.7	20.5	15.0	6.0	nt
O=[N+]([O-])c1ccc(/C=N/Nc2ccnc3cc(Cl)ccc23)o1	3.7	23.8	63.8*	-16.3	-2.0	?	71.2*
Cc1ccccc1NC(=S)N/N=C/c1ccc(O)cc1O	0.3	19.0	19.4	-9.5	13.9	16.1	nt
CCOC(=O)CCC(=O)Nc1ccc([N+](=O)[O-])cc1C	-1.1	9.2	0.7	-4.7	14.8	5.8	nt
CNC(=S)N/N=C/c1c(C)nn(-c2ccc(F)cc2)c1Cl	-2.0	18.2	42.7*	nt	1.8	-6.1	-5.5
COc1ccc(CNC(=S)NC(C)CCc2ccccc2)cc1 (stereo not drawn)	-1.4	32.0	52.7*	-0.1	9.6	-7.0	21.0
COc1ccc(-c2cn[nH]c2-c2ccc(OCc3ccc(F)cc3)cc2O)cc1OC	-0.9	30.9	40.1*	7.9	22.5	31.2	33.5*
Cc1cccc(NC(=O)CSc2nnc(-c3cc(C)[nH]n3)n2N)c1	3.5	21.7	-0.2	-0.6	9.6	-2.2	nt
COC(=O)CC(N)c1ccc(Br)cc1 (stereo not drawn)	-1.5	6.8	-6.5	-2.6	12.0	-12.4	nt
